# From PubChem BioAssay (Tox21)
# A number with no mark means an inactive call. Inconclusive results are not listed. Where a call stands in place of a potency, no number is given. The source made the active and inactive calls. Unless noted, calls follow the shape of the dose curve; as a rule, active = well fitted curve in the direction sought with a large enough effect in the repeat runs; inconclusive = weak or mixed curves; inactive = no such curve, though single readings can be large; an effect the other way counts as inactive or inconclusive.
# How the values were obtained:
# [1] = qHTS assay to identify small molecule antagonists of the estrogen receptor beta (ER-beta) signaling pathway - cell viability counter screen (AID 1259382);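 also: HEK293T cells carrying ER-beta-UAS-bla reporter stimulated with estradiol; series mostly up to about 92 µM; nearly all actives have a fitted effect of over 55% in size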
# Outline: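 ER-beta-UAS-bla HEK293T cells (2,000/well, 2% charcoal-stripped FBS) were pre-incubated 6 hr at 37C, then given compound plus 1nM final 17-beta-estradiol for 16 hr. Viability was read in the same wells by CellTiter-Glo luminescence after 30 min at room temperature.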
# [2] = target: Estrogen receptor (Homo sapiens) (UniProt P03372); experiment: qHTS assay to identify small molecule agonists of the estrogen receptor alpha (ER-alpha) signaling pathway in the presence of an antagonist (AID 1259383; calls by dose curve; also: top concentration of the series differs between compounds; nearly all actives have a fitted effect of over 15% in size)
# Outline: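 VM7Luc4E2 cells (endogenous full-length ER-alpha, 4×ERE-luciferase) were precultured 5 days in phenol red-free medium with 10% charcoal-stripped FBS, given 10.0nM ICI-182,780 (final), then treated with compounds at 15 concentrations for 22hr at 37C; luminescence read with ONE-Glo.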
# [3] = target: Thyrotropin receptor (Homo sapiens) (UniProt P16473); experiment: qHTS assay to identify small molecule antagonists of the thyroid stimulating hormone receptor (TSHR) signaling pathway (AID 1259385; calls by dose curve; also: nearly all actives have a fitted effect of over 20% in size)
# Outline: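 TSHR-HEK293 cells (800/well) plated 18 h, then compounds with Ro20-1724 and TSH at 1.5 ng/mL final, 30 min at room temperature. cAMP quantified by HTRF (cAMP-d2/anti-cAMP-cryptate, 1 h); 15 concentrations in triplicate.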
# [4] = qHTS assay to identify small molecule agonists of the estrogen receptor alpha (ER-alpha) signaling pathway in the presence of an antagonist - cell viability counter screen (AID 1259386);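 also: series mostly up to about 92 µM; cells exposed to compounds for 22 h at 37 °C before the viability read; nearly all actives have a fitted effect of over 30% in size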
# Outline: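 VM7Luc4E2 cells (endogenous full-length ER-alpha, 4×ERE-luciferase) were held 5 days in phenol red-free medium with 10% charcoal-stripped FBS, plated, then given 10.0nM ICI-182,780 and compounds at 15 concentrations for 22hr at 37C; viability read by CellTiter-Fluor fluorescence.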
# [5] = target: Progesterone receptor (Homo sapiens) (UniProt P06401); experiment: qHTS assay to identify small molecule agonists of the progesterone receptor (PR) signaling pathway (AID 1346784; calls by dose curve; also: nearly all actives have a fitted effect of over 30% in size; also: potency is read from the fitted curve at half-maximal effect)
# Outline: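 Compounds were tested for PR agonism in HEK 293T cells bearing a beta-lactamase gene under UAS control. Treatment lasted 16 hr at 37C; signal came from fluorescence of a FRET substrate.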
# [6] = target: Progesterone receptor (Homo sapiens) (UniProt P06401); experiment: qHTS assay to identify small molecule antagonists of the progesterone receptor (PR) signaling pathway (AID 1346795; active = well fitted inhibition curve with a large enough effect in the signal ratio in the repeat runs, not every such curve was filed as active; the % refers to the signal ratio)
# Outline: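 In HEK293T cells bearing the PR-UAS-bla reporter, compound effects on promegestone-driven (1 nM) beta-lactamase expression are assessed after 16 hr using a fluorescent FRET substrate incubated 2 hr at room temperature.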
# [7] = qHTS assay to identify small molecule antagonists of the TGF-beta/Smad signaling pathway - cell viability counter screen (AID 1346824); also: nearly all actives have a fitted effect of over 50% in size
# Outline: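 SBE-bla HEK 293T cells, incubated overnight, then compound plus 0.25 ng/mL TGF-beta1 (stock added) for 5 hr at 37 C. Viability was read in the same wells by CellTiter-Glo luminescence after 30 min at room temperature.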
# [8] = qHTS assay to identify small molecule agonists of the TGF-beta/Smad signaling pathway - cell viability counter screen (AID 1346829); also: top concentration of the series differs between compounds; nearly all actives have a fitted effect of over 45% in size
# Outline: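 CellTiter-Glo luminescence readout; SBE-bla HEK 293T cells, overnight plating, compound 5 hr at 37 C/5% CO2, then bla substrate 2 hr RT, then CellTiter-Glo 30 min RT.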
# [9] = qHTS assay to identify small molecule agonists of the TGF-beta/Smad signaling pathway (AID 1346859; active = well fitted activation curve with a large enough effect in the signal ratio in the repeat runs, not every such curve was filed as active; the % refers to the signal ratio; also: series mostly up to about 77 µM)
# Outline: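 Each well held 4,000 SBE-bla HEK 293T cells incubated overnight before compound addition; 5 hr later the cleavable FRET substrate went on for 2 hr at room temperature, and fluorescence was read at two emissions.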
# [10] = target: Thyrotropin-releasing hormone receptor (Homo sapiens) (UniProt P34981); experiment: qHTS assay to identify small molecule antagonists of the thyrotropin-releasing hormone receptor (TRHR) signaling pathway (AID 1346877; active = well fitted inhibition curve with a large enough effect in the repeat runs, not every such curve was filed as active; also: series mostly up to about 51 µM)
# Outline: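 TRHR-expressing HEK293 cells were seeded, cultured 18 h at 37 °C, then loaded with calcium dye for 2 h. Compounds were pre-incubated 5 min at room temperature before 1 nM TRH (final) was added, and kinetic fluorescence was recorded for 3 min.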
# [11] = target: Thyrotropin-releasing hormone receptor (Homo sapiens) (UniProt P34981); experiment: qHTS assay to identify small molecule agonists of the thyrotropin-releasing hormone receptor (TRHR) signaling pathway (AID 1346891; calls by dose curve; also: series mostly up to about 58 µM)
# Outline: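 Screening of agonists relied on calcium signalling in HEK293 cells expressing human TRHR: dye loading 2 h at 37 °C preceded compound addition and a 3-min fluorescence time course.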
# [12] = Caspase-3/7 induction in HepG2 cells by small molecules, qHTS assay (AID 1346978); also: nearly all actives have a fitted effect of over 15% in size
# Outline: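 Wild-type HepG2 cells, 2,000/well, settled 5 hr at 37 C and 5% CO2, then compound-treated for 17 hr; caspase-3/7 activity read by luminescent Caspase-Glo 3/7 after 30 min at room temperature.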
# [13] = Caspase-3/7 induction in CHO-K1 cells by small molecules, qHTS cell viability counter screen (AID 1346979); also: nearly all actives have a fitted effect of over 35% in size
# Outline: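 CellTiter-Fluor viability check, qHTS format: wild-type CHO-K1, 16hr compound treatment, 1hr reagent incubation, fluorescence read.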
# [14] = Caspase-3/7 induction in CHO-K1 cells by small molecules, qHTS assay (AID 1346980); also: nearly all actives have a fitted effect of over 15% in size
# Outline: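 Wild-type CHO-K1 cells exposed to compounds for 17hr at 37 C, 5% CO2. Caspase-3/7 activity then measured by Caspase-Glo 3/7 luminescence after 30min at room temperature.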
# [15] = Caspase-3/7 induction in HepG2 cells by small molecules, qHTS cell viability counter screen (AID 1346981); also: series mostly up to about 92 µM; nearly all actives have a fitted effect of over 30% in size
# Outline: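 Wild-type HepG2 cells (2,000/well) were allowed to settle for 5 hr at 37 C, 5% CO2, then dosed with compounds in DMSO by pin transfer. After 16 hr at 37 C, CellTiter-Fluor was added and fluorescence read 1 hr later.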
# [16] = qHTS assay to identify small molecule agonists of the progesterone receptor (PR) signaling pathway - cell viability counter screen (AID 1346799; calls by dose curve; also: nearly all actives have a fitted effect of over 45% in size)
# Outline: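 Here, 3,000 PR-UAS-bla HEK293T cells per well were treated with compounds for 16 hr after a 6 hr preincubation at 37C and 5% CO2; cell viability is the CellTiter-Glo luminescence signal.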
# [17] = Human pregnane X receptor (PXR) small molecule agonists, qHTS cell viability counter screen (AID 1346977); also: nearly all actives have a fitted effect of over 50% in size
# Outline: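 Tox21 qHTS format; PXR-Luc HepG2, 2,000/well, charcoal-stripped FBS 5%. Cpd exposure 24hr. Read: CellTiter-Fluor fluorescence, multiplexed with luciferase.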
# [18] = target: Nuclear receptor subfamily 1 group I member 2 (Homo sapiens) (UniProt O75469); experiment: Human pregnane X receptor (PXR) small molecule agonists, qHTS assay (AID 1346982); also: nearly all actives have a fitted effect of over 35% in size; also: potency is read from the fitted curve at half-maximal effect
# Outline: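 PXR-Luc HepG2 cells (CYP3A4 promoter-driven luciferase) were seeded in medium with 5% charcoal-stripped FBS, left 5 hr at 37 C, then exposed to compounds in DMSO for 24 hr. Luminescence was read after ONE-Glo addition.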
# [19] = qHTS assay to identify small molecule antagonists of the progesterone receptor (PR) signaling pathway - cell viability counter screen (AID 1346798); also: series mostly up to about 92 µM; nearly all actives have a fitted effect of over 50% in size
# Outline: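 Following a 4 hr attachment, PR-UAS-bla HEK293T cells in charcoal-stripped FBS medium were exposed to compounds with R5020 for 16 hr; CellTiter-Glo was added and luminescence read after 30 min at room temperature.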
# [20] = qHTS assay to identify small molecule agonists or antagonists of the thyroid stimulating hormone receptor (TSHR) signaling pathway - wild type cell line counter screen (AID 1259384; calls by dose curve)
# Outline: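 Wild-type Hek293 cells, 800/well, 18 h at 37C, then compound with Ro20-1724 for 30 min RT. cAMP by HTRF (cAMP-d2/anti-cAMP cryptate), 1 h RT, fluorescence read. 15 concentrations, triplicates.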
# Thyrotropin-releasing hormone receptor (Homo sapiens), sequence (P34981 whole entry, looked up): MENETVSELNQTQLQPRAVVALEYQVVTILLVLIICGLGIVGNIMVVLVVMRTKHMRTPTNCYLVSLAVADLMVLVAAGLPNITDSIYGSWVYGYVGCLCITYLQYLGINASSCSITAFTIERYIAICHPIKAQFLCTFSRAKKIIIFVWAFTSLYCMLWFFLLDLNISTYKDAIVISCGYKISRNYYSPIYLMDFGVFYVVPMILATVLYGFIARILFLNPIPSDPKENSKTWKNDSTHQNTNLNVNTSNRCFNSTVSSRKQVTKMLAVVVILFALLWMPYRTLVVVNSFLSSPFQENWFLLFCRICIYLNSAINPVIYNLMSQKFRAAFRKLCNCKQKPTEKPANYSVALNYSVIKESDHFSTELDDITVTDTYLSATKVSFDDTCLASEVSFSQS
# Progesterone receptor (Homo sapiens), sequence (P06401 whole entry, looked up): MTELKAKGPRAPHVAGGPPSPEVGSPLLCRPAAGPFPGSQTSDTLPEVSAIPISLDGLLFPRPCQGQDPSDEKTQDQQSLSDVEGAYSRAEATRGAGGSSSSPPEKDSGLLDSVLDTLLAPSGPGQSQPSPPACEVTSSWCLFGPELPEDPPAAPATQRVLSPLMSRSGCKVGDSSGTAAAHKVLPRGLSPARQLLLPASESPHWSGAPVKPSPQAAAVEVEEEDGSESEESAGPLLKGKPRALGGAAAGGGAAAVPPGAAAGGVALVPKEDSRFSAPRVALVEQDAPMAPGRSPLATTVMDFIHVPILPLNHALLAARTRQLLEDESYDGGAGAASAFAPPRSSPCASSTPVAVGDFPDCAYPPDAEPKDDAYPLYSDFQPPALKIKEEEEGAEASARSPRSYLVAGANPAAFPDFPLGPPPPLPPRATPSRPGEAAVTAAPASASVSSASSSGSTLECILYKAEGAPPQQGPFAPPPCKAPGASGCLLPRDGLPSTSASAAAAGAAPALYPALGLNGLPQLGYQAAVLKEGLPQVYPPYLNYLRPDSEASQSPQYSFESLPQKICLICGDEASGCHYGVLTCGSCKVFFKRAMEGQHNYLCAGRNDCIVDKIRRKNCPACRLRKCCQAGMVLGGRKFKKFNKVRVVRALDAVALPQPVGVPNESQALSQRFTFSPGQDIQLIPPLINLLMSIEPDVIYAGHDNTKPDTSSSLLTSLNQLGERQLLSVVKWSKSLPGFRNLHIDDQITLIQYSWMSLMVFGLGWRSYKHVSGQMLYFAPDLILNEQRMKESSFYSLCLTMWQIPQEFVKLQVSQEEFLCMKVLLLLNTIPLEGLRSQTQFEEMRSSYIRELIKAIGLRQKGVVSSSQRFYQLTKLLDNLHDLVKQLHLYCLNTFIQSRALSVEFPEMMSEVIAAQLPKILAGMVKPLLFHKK
# Estrogen receptor (Homo sapiens), sequence (P03372 whole entry, looked up): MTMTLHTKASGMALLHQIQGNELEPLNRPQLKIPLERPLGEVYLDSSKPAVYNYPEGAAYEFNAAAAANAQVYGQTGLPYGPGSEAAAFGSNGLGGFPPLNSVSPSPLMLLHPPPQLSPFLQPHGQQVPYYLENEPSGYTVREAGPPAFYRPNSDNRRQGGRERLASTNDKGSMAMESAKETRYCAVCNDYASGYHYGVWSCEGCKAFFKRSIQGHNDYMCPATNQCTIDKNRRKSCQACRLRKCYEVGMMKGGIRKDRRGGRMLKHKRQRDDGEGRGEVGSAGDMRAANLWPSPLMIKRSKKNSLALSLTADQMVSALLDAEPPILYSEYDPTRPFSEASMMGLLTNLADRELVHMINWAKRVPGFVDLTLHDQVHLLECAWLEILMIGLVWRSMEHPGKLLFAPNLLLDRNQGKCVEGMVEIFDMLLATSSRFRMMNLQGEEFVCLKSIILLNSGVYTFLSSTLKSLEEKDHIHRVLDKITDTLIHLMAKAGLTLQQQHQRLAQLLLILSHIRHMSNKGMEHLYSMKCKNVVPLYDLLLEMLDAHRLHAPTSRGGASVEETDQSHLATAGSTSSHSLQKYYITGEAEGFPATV
# Nuclear receptor subfamily 1 group I member 2 (Homo sapiens), sequence (O75469 whole entry, looked up): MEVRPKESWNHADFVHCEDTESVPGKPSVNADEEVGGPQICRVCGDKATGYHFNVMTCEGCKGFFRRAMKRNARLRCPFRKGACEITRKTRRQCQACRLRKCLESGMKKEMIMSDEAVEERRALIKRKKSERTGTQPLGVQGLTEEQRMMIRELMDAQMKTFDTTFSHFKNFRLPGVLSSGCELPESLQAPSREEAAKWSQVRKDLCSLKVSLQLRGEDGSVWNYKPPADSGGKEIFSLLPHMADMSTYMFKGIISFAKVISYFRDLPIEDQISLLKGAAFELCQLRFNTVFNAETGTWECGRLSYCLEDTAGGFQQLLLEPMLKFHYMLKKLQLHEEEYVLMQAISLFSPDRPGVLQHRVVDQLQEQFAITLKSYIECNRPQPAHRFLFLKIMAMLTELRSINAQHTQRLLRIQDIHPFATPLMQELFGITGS
# Thyrotropin receptor (Homo sapiens), sequence (P16473 whole entry, looked up): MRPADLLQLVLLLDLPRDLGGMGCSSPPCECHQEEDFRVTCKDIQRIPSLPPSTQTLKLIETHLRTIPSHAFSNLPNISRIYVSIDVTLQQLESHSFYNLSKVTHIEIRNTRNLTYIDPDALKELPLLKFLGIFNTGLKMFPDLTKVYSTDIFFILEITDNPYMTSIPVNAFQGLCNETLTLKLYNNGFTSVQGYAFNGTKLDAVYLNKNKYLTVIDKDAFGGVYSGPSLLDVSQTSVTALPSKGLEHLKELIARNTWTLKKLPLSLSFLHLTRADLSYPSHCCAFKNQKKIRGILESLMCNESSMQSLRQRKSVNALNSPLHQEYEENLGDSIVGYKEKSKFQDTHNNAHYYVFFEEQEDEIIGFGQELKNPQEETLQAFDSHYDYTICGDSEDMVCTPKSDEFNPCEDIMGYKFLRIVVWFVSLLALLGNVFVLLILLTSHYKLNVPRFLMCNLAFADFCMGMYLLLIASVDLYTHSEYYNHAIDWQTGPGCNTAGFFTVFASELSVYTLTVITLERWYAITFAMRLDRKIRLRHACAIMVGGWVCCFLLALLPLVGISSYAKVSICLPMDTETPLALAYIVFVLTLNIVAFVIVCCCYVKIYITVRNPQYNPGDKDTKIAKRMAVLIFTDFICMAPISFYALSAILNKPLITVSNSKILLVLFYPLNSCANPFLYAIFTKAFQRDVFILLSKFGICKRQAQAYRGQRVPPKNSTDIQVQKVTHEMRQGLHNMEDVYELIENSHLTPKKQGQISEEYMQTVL
compound,measurement,setting,value
CC(C)C[C@@H]1[C@H](c2ccccc2)OC(=O)N1CCCN1CCCCCC1,outcome,[1],inactive
same,Potency,[2],inactive
same,outcome,[3],inactive
same,outcome,[4],inactive
same,Potency,[5],inactive
same,Potency,[6],inactive
same,outcome,[7],inactive
same,outcome,[8],inactive
same,outcome,[9],inactive
same,outcome,[10],inactive
same,outcome,[11],inactive
same,outcome,[12],inactive
same,Potency,[13],inactive
same,outcome,[14],inactive
same,outcome,[15],inactive
[O]=[Mo](=[O])=[O],"activity change, negative = cytotoxicity",[1],-3.58% [at 19 µM]
same,activation,[2],-1.83% [at 19 µM]
same,"activity change, negative = inhibition",[3],4.59% [at 19 µM]
same,"activity change, negative = cytotoxicity",[4],-0.317% [at 19 µM]
same,activation,[5],1.92% [at 19 µM]
same,"activity change, negative = inhibition",[6],2.07% [at 18.9 µM]
same,"activity change, negative = cytotoxicity",[16],7.88% [at 19 µM]
same,"viability change, negative = cytotoxic",[7],0.506% [at 15.8 µM]
same,"activity change, negative = cytotoxicity",[8],7.35% [at 15.8 µM]
same,activation,[9],0.212% [at 15.8 µM]
same,"activity change, negative = cytotoxicity",[17],1.91% [at 19 µM]
same,caspase activation,[12],1.23% [at 19 µM]
same,"activity change, negative = cytotoxicity",[13],3.86% [at 19 µM]
same,caspase-3/7 activation,[14],0.334% [at 19 µM]
same,"activity change, negative = cytotoxicity",[15],-3.34% [at 19 µM]
same,activation,[18],1.34% [at 19 µM]
CC(C)C1OCCN1CCOC(=O)NCCCCCCNC(=O)OCCN1CCOC1C(C)C (stereo not drawn),outcome,[1],inactive
same,Potency,[2],inactive
same,outcome,[3],inactive
same,outcome,[4],inactive
same,Potency,[5],inactive
same,Potency,[6],inactive
same,outcome,[16],inactive
same,outcome,[7],inactive
same,outcome,[9],inactive
same,outcome,[10],inactive
same,outcome,[11],inactive
same,outcome,[17],inactive
same,outcome,[12],inactive
same,Potency,[13],inactive
same,outcome,[14],inactive
same,outcome,[15],inactive
same,Potency,[18],34.4 µM (active)
CC(C)COC(=O)c1ccccc1,outcome,[1],inactive
same,Potency,[2],inactive
same,outcome,[3],inactive
same,outcome,[4],inactive
same,Potency,[5],inactive
same,outcome,[7],inactive
same,outcome,[8],inactive
same,outcome,[9],inactive
same,outcome,[10],inactive
same,outcome,[11],inactive
same,outcome,[17],inactive
same,outcome,[12],inactive
same,Potency,[13],inactive
same,outcome,[14],inactive
same,outcome,[15],inactive
same,Potency,[18],inactive
CCCC(CC)c1ccccc1 (stereo not drawn),outcome,[1],inactive
same,Potency,[2],inactive
same,outcome,[3],inactive
same,outcome,[4],inactive
same,Potency,[5],inactive
same,Potency,[6],inactive
same,outcome,[19],inactive
same,outcome,[16],inactive
same,outcome,[7],inactive
same,outcome,[8],inactive
same,outcome,[9],inactive
same,outcome,[17],inactive
same,outcome,[12],inactive
same,Potency,[13],inactive
same,outcome,[14],inactive
same,outcome,[15],inactive
CCCCOCCOC(=O)COc1ccc(Cl)cc1Cl,outcome,[1],inactive
same,Potency,[2],inactive
same,outcome,[3],inactive
same,outcome,[4],inactive
same,Potency,[5],inactive
same,Potency,[6],inactive
same,outcome,[19],inactive
same,outcome,[16],inactive
same,outcome,[7],inactive
same,outcome,[8],inactive
same,outcome,[10],inactive
same,outcome,[11],inactive
same,outcome,[17],inactive
same,outcome,[12],inactive
same,outcome,[14],inactive
same,outcome,[15],inactive
same,Potency,[18],inactive
CN(C)CCCCl,outcome,[1],inactive
same,Potency,[2],inactive
same,outcome,[20],inactive
same,outcome,[4],inactive
same,Potency,[5],inactive
same,Potency,[6],inactive
same,outcome,[16],inactive
same,outcome,[7],inactive
same,outcome,[8],inactive
same,outcome,[9],inactive
same,outcome,[10],inactive
same,outcome,[11],inactive
same,outcome,[17],inactive
same,outcome,[12],inactive
same,Potency,[13],inactive
same,outcome,[14],inactive
same,outcome,[15],inactive
same,Potency,[18],inactive
C[C@]12CCC(=O)C=C1CC[C@H]1[C@@H]3CC[C@](O)(C(=O)CO)[C@@]3(C)C[C@H](O)[C@@]12F,outcome,[1],inactive
same,Potency,[2],inactive
same,outcome,[3],inactive
same,outcome,[4],inactive
same,Potency,[5],1.68 µM (active)
same,Potency,[6],inactive
same,outcome,[19],inactive
same,outcome,[7],inactive
same,outcome,[8],inactive
same,outcome,[9],inactive
same,outcome,[10],inactive
same,outcome,[11],inactive
same,outcome,[17],inactive
same,outcome,[12],inactive
same,Potency,[13],inactive
same,outcome,[14],inactive
same,outcome,[15],inactive
same,Potency,[18],inactive
